The values below come from PubChem BioAssay AID651871 (Sanford-Burnham Center for Chemical Genomics, 2012).

Where “and” joins values, the source holds several entries; their conditions need not be identical. Equal entries are not always repeated.

For the test, the system named is HL-1. The experiment in a line: protection of cardiomyocytes from stress damage, SAR follow-up, cell-based, panel, H9c2 and HL-1, ATP luminescence, set 2 (AID 651871).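 Note: cells exposed to stressor for 2 h before ATP readout; reference of the scale not given here.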 The note with it: H9c2/HL-1 cardiomyocytes, 2-deoxyglucose stress, with 2-deoxyglucose; run 7, at 79 µM (top of the series).
For the compound `COc1ccc2c(c1OC)C(=O)N1c3ccccc3C(=O)N(Cc3cccc(Cl)c3Cl)C21` (stereo not drawn), the activity (protection/inhibition) was 48.9% and 20.1% and -9.92%.
Next, `CCOC(=O)c1cccc(NC(=O)CNC(=O)c2cc(-c3cc(OC)c(OC)c(OC)c3)nc3ccccc23)c1`: 54.3%; `COc1ccc2nc(-c3cc(OC)c(OC)c(OC)c3)cc(C(=O)NCC(=O)Nc3ccc(C(C)=O)cc3)c2c1`: 38%.
